Screens from PubChem BioAssay.
ALR H2O2 inh: inhibitors of human sulfhydryl oxidase ALR; P55789; purified ALR, DTT oxidation, H2O2 HRP-luminol luminescence; inhibition, % (concentration not given with the values); 3.8% of 290,000 active;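 active means mean replicate inhibition above about 79%, with every replicate also reaching it, limit read from the data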
Target sequence (P55789 whole entry, looked up): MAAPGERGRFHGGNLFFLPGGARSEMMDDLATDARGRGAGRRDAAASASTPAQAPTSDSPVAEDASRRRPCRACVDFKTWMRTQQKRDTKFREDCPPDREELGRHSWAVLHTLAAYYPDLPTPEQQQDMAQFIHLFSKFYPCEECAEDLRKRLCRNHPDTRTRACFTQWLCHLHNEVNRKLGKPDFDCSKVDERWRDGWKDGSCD
PfM18AAP inh: PfM18AAP enzyme inhibition; recombinant PfM18AAP, H-Glu-NHMec fluorogenic cleavage; inhibition, % at 7.35 µM; 1.2% of 290,000 active; AID 1822;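 active means inhibition above the campaign mean inhibition over all tested compounds plus 3 SD, cut at about 28% in these data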;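 further: 0% = plate median of test compound wells and 100% = 2 mM ZnCl2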
CaV13 ICDI inh: Primary screen for inhibitors of IQ motif and Ca2+-dependent inactivation inhibitor domain binding in CACNA1D, Förster resonance energy transfer in living cells, …. HEK cells, CFP/YFP FRET ICDI-IQ, plate reader, 10 min; percent FRET-ratio fall versus neutral wells. inhibition, % at 12.3 µM. 0.098% of 340,000 active. AID 743397;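 active means mean replicate inhibition of at least 30% and at least 1% of replicates passing that level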;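 further: 0% = median of the neutral control wells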
IDE cell inh: cellular human IDE inhibition | inhibition, % at 5.59 µM | 0.41% of 320,000 active | HEK cells, FAbetaB cleavage, fluorescence polarization | P14735;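 active means percent inhibition above the average of all tested compounds plus 3 SD, set per screening campaign, cut at about 16% in these data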;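 further: IDE supplied by intact live HEK cells; FP after avidin binding of uncleaved biotin substrate so inhibition keeps polarization high; 0% = DMSO wells and 100% = 60 µM reference IDE inhibitor Ii1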
IDE act: boosts human insulin-degrading enzyme activity in HEK cells; FAbeta-B cleavage, fluorescence polarization; 0% vehicle, 100% cell-free pure enzyme wells; activation, % at 5.96 µM; 0.073% of 340,000 active; AID 493087;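 active means activation above the mean of all tested compounds plus 3 SD, set per screening campaign, cut at about 17% in these data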
PolyA inh: inhibitors of polyadenylation in S. cerevisiae; S. cerevisiae SKY197-pL101 polyadenylation reporter, beta-gal luminescence; efflux-impaired pdr1/pdr3 knockout yeast; score 100 = 6 SD above DMSO; activity score, % at 12 µM; 0.02% of 300,000 active;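 active means lowest replicate activity score at least 50, where 100 means six control SD above control mean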;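 further: yeast exposed to compound for 9 h at 30 °C; higher score means more reporter readthrough which indicates perturbed polyadenylation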
IDE inh confirm: confirmation of human insulin-degrading enzyme inhibitors in cells; shares compounds with IDE cell inh; inhibition, % at 5.59 µM; HEK cells, FAbetaB cleavage, fluorescence polarization; 51% of 1,200 active;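 active means mean inhibition across triplicate wells above the cutoff set by the earlier primary insulin-degrading enzyme screen, cut at about 16% in these data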;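 further: 0% = DMSO wells and 100% = 60 µM reference IDE inhibitor Ii1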
HEK293 tox: kills HEK cells in IDE inhibitor counter-screen | shares compounds with IDE cell inh | HEK293 cytotoxicity, ATP luminescence | inhibition, % at 5.59 µM | 28% of 1,200 active; in the data active means inhibition above about 22%;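 further: 0% = vehicle wells and 100% = reference cytotoxic drug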
Numbers without * were called inactive. Rows were chosen to be rich in hits. Some 4.1% of all compounds tested hit in one or more screens of this group.

`Cn1c(/C(C#N)=C/c2ccc(-c3ccc(S(N)(=O)=O)cc3)o2)nc2ccccc21` gave ALR H2O2 inh -35, PfM18AAP inh 2, CaV13 ICDI inh -19, IDE cell inh 26*, IDE act -7, IDE inh confirm 47* and HEK293 tox 46*.
O=c1[nH]c(=S)[nH]c2c1[C@H](CCc1cccc(Cl)c1)O[C@H](C1CCCC1)C2 was read as CaV13 ICDI inh -5.
`CCCCn1c(NC(=S)Nc2ccccc2)nc2ccccc21` gave ALR H2O2 inh -3, PfM18AAP inh -8, CaV13 ICDI inh -9, IDE cell inh 31*, IDE act -12, PolyA inh -13, IDE inh confirm 12 and HEK293 tox 12.
Screening COc1ccccc1Cc1c(-c2ccccc2)nc2ccc(Cl)cn12 returned CaV13 ICDI inh -4.
Screening CCCC(=O)N1CCN(c2nc3ccc(CC)cc3s2)CC1 returned ALR H2O2 inh -3, PfM18AAP inh -2, CaV13 ICDI inh -7, IDE cell inh 19*, IDE act -10, PolyA inh -7, IDE inh confirm 10 and HEK293 tox 21.
CCC(Sc1nc(C)cc(=O)[nH]1)C(=O)Nc1nc2c(s1)CCCC2 (stereo not drawn) was read as ALR H2O2 inh 24, PfM18AAP inh 5, CaV13 ICDI inh -6, IDE cell inh 0, IDE act -2 and PolyA inh 13.
Screening O=C(NCc1ccc2c(c1)OCO2)c1ccc(CS(=O)Cc2ccc(Cl)cc2)o1 (stereo not drawn) returned ALR H2O2 inh -3, PfM18AAP inh 11, CaV13 ICDI inh -3, IDE cell inh -1, IDE act 3 and PolyA inh 5.
`CN(C)S(=O)(=O)c1ccc(NC(=O)CSc2ncnc3ccccc23)cc1` gave PfM18AAP inh -1, CaV13 ICDI inh -3, IDE cell inh 19*, IDE act -8, PolyA inh 21, IDE inh confirm 1 and HEK293 tox 11.
`CCCCCCN1C=CC=C/C1=C/C=C(C#N)C#N` gave ALR H2O2 inh 87*, PfM18AAP inh 7, CaV13 ICDI inh -7, IDE cell inh 29*, IDE act -39, PolyA inh -30, IDE inh confirm 36* and HEK293 tox 8.
For Cc1ccc[n+](-c2[nH]c(=O)sc2/C=N/NC(=O)c2ccccc2[O-])c1 the results were ALR H2O2 inh 9, PfM18AAP inh 15, CaV13 ICDI inh -3, IDE cell inh -3, IDE act 3 and PolyA inh -1.
For O=C(CSc1nnc(-c2ccc3c(c2)OCO3)o1)Nc1c(F)cccc1F the results were ALR H2O2 inh -2, CaV13 ICDI inh -2, IDE cell inh 0 and IDE act 3.
Cc1ccc([N+](=O)[O-])cc1NC(=S)NC(=O)C(C)(C)C was read as ALR H2O2 inh 3, PfM18AAP inh -20, IDE cell inh 0, IDE act 8 and PolyA inh -17.
Screening Oc1ccc(Br)cc1CNc1cnc2ccccc2c1 returned ALR H2O2 inh 55, PfM18AAP inh 2, CaV13 ICDI inh -3, IDE cell inh 1, IDE act -8 and PolyA inh -4.
For Cc1ccccc1OCC(=O)NCc1ccccc1 the results were ALR H2O2 inh -6, PfM18AAP inh 6, CaV13 ICDI inh -17, IDE cell inh -3, IDE act 0 and PolyA inh -10.
For C=CCOn1c(=O)c(-c2ccc(Br)cc2)[n+]([O-])c2ccccc21 the results were ALR H2O2 inh -1, PfM18AAP inh -5, CaV13 ICDI inh -4, IDE cell inh 7, IDE act 4 and PolyA inh 8.
